Results with a measured potency or affinity are listed apart. Records with an inconclusive call do not appear. Values without a mark were called inactive.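 The calls were made as follows: active = fluorescence drops, meaning less fungal growth, with half-maximal dose at most ten times the top valid tested dose; inconclusive = flat curve with 30 to 70% inhibition, or poor fit; inactive = the rest, including compounds that raise the signal.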
assay: resistant Candida growth with fluconazole co-treatment – CaCi-8 strain, Alamar Blue, dry powder, set 2, dose response (AID 488909); conditions: C. albicans CaCi-8 + fluconazole, 48 h; series mostly up to 26 µM; activity change, negative = inhibition: at the top concentration

| Compound | activity change, negative = inhibition |
| --- | --- |
| Cc1cc(N2CCN(C(=O)c3ccc(Cl)cc3)CC2)c2ccccc2n1 | -20.2% |
| Clc1ccc2c(N3CCNCC3)ccnc2c1 | 8.86% |
| N#Cc1ccc(N2CCN(C(=O)c3ccc(Cl)cc3)CC2)nc1 | -19.2% |
| COCCC(=O)N1CCN(c2ccnc3cc(Cl)ccc23)CC1 | -6.82% |
